Assay outcomes as filed in PubChem.
KCNH2 3.1 block: inhibitors of human KCNH2 3.1 potassium channel isoform. U2OS KCNH2 3.1, thallium flux FluxOr; active compounds read low. activity change, % (tested at about 1.8 µM). actives 0.95% (n = 340,000);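 active means maximum activity change below -70%; inconclusive means maximum activity change from -70% to -50%; inactive means maximum activity change above -50%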;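 further: thallium influx rate constant from kinetic fluorescence after stimulation buffer; on the % scale 0 is the no-effect control and ±100 the full control effect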
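Steps: virus added to U2OS suspension (4 h, RT, dark); medium with 10% FBS added, cells plated, 37 C overnight; FluxOr/Red40 loading buffer 45 min RT; stimulation buffer, 2 min kinetic read; rate constant normalized.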
hERG WT inh: inhibitors of human wildtype KCNH2 potassium channel; activity change, % at 1.84 µM; Q12809; U2OS, BacMam KCNH2, thallium flux FluxOr; active compounds read low; actives 0.37% (n = 340,000);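 active means maximum activity change below -70%; inconclusive means maximum activity change between -70% and -50%; inactive means maximum activity change above -50%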; further: on the % scale 0 is the no-effect control and ±100 the full control effect
Target sequence (Q12809 whole entry, looked up): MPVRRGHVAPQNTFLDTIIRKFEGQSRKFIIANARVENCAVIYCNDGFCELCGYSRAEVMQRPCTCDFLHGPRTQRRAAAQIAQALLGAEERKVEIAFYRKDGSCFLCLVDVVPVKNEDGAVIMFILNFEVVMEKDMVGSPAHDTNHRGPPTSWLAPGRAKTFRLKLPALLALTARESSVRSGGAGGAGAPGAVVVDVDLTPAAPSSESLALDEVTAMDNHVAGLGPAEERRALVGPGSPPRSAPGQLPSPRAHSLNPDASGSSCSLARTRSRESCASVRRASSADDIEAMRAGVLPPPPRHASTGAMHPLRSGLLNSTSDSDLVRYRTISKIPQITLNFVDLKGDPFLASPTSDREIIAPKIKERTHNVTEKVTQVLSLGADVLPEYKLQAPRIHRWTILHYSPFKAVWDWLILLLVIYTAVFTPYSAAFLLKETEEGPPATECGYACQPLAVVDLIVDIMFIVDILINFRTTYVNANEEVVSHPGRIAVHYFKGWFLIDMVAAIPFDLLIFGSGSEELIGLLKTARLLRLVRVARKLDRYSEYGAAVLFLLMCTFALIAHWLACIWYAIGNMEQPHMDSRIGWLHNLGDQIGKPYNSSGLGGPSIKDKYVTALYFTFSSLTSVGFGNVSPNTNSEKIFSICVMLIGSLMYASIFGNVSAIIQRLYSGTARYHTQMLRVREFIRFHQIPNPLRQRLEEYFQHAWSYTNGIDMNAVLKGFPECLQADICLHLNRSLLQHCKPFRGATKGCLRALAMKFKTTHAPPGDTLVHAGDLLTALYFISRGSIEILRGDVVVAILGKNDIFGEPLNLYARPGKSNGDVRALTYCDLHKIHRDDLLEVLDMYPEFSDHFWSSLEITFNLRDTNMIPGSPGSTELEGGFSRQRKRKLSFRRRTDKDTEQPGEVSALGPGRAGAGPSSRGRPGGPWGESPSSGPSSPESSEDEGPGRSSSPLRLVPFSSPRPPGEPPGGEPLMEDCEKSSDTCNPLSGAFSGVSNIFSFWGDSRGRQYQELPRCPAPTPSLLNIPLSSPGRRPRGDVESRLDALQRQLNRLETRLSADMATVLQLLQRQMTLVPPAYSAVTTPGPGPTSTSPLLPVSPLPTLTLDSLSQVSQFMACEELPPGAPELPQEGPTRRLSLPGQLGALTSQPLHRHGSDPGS
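U2OS cells were transduced with wild-type KCNH2 virus (2.03 x 10^8 / mL) for 4 h at room temperature, then cultured overnight at 37 C. Thallium flux was read with FluxOr dye. Rate constants were normalized to DMSO controls.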
Glioma ERSR ind: induces the endoplasmic reticulum stress response in human glioma cells; AID 602332; Potency, µM, inactives show at the top dose activation, hits mostly activators; actives 0.02% (n = 420,000); U87-MG GRP78 promoter luciferase reporter, 16 h; active means well fitted activation curve with a large enough effect; inconclusive means small, poorly fitted or top-dose-only effect; inactive means no such curve, though single readings can be large or run the other way; further: potency means the concentration at half of the fitted maximal effect; series mostly up to about 76 µM; % of control where 0% means no effect; nearly all actives have a fitted effect of over 35% in size
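ERSR induction read as luciferase luminescence (Bright-Glo, 10 min at room temperature) in stably transfected human U87-MG glioma cells exposed to compounds for 16 h, using GRP78 as sensor.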
Akt phos inh: blocks phosphorylation of Akt; Neuro2A IGF-stimulated pAkt S473 HTRF, 20 min; active compounds read low; activity change, % for hits at 50 µM; actives 0.32% (n = 360,000); AID 651550; in the data active means activity change below about -80%; inconclusive means mostly about -51% to -80%; further: on the % scale 0 is the no-effect control and ±100 the full control effect
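Neuro2A cells in DMEM with 0.5% FBS, overnight at 37 deg C, given compound at single 50 µM final, then IGF (6 nM final) for 20 min at 37 deg C. Lysed; phospho-Akt Ser473 by HTRF after 24 h, 665/615 ratio.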
gsp agonist: agonists of gsp mutant (McCune-Albright syndrome); gsp mutant cells, cAMP HTRF, 30 min; Potency, µM (top dose mostly 76.9 µM), for the others: at the top dose activation (cAMP increase), usual class: activators; actives 0.13% (n = 340,000); active means well fitted activation curve with a large enough effect; inconclusive means small, poorly fitted or top-dose-only effect, or another doubt; inactive means no such curve, though single readings can be large or run the other way; cell line not stated here;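 further: phosphodiesterase inhibitor Ro 20-1724 added with compounds to block cAMP breakdown; potency means the concentration at half of the fitted maximal effect; nearly all actives have a fitted effect of over 60% in size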
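Cells in DMEM/10% FBS with G418 were pretreated with compounds in DMSO plus […] (300 uM stock) for 30 min at 37C. cAMP was measured by HTRF (cAMP-d2 plus anti-cAMP antibody-K) after 30 min at room temperature.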
gsp antag: gsp mutant antagonism; gsp-mutant cells, cAMP HTRF, 30 min; Potency, µM (titrated, usually from 76.9 µM), inactives show at the top dose activity change, negative = inhibition, actives largely listed as inhibitors; actives 0.4% (n = 340,000); AID 624288; calls by dose curve; cell line not stated here;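 further: intracellular cAMP measured with PDE inhibitor Ro 20-1724 present during compound exposure; potency means the concentration at half of the fitted maximal effect; on the % scale 0 is the no-effect control and ±100 the full control effect; nearly all actives have a fitted effect of over 65% in size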
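Cells, 2000/well, grown 16–24 h in DMEM 10% FBS with 0.5 mg/ml G418, then compounds plus […] (300 uM addition stock), 30 min at 37C. cAMP read by HTRF (cAMP-d2 and anti-cAMP antibody-K in lysis buffer) after 30 min RT.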
Numbers without * were called inactive; [ ] = another dose, or the depositor's remark. In the library only some 1.6% were active in any assay of this set; here they are far more common.

Results for O=C(c1cnn(-c2nccc(-c3ccco3)n2)c1C1CC1)N1CCCCC1c1cccnc1 (stereo not given) ?
Glioma ERSR ind: -3%

What do the screens show for `CCOc1ccccc1NC(=S)NC(=O)C1CCCCC1`?
KCNH2 3.1 block: 2; hERG WT inh: -6; Glioma ERSR ind: 3%; Akt phos inh: inactive; gsp agonist: inconclusive; gsp antag: -11%

Results for O=C(Oc1ccccc1)N1CCOCC1 ?
KCNH2 3.1 block: 9; hERG WT inh: -11; Glioma ERSR ind: 0%; Akt phos inh: inactive; gsp agonist: 13%[15.4 µM]; gsp antag: -5%

How did C=C1C=C(C(F)F)n2ncc(C(=O)N3CCc4ccccc4C3)c2N1 do in these assays?
Glioma ERSR ind: -4%

How did Cc1ccccc1SCC(=O)OCC(=O)Nc1sccc1C(N)=O do in these assays?
KCNH2 3.1 block: -74*; hERG WT inh: 13; Glioma ERSR ind: -4%; Akt phos inh: inactive; gsp agonist: -8%; gsp antag: -11%

How did OCC1(CCOc2ccccc2)CCN(Cc2ccc(OC(F)F)cc2)CC1 do in these assays?
KCNH2 3.1 block: -111*; hERG WT inh: -131*; Glioma ERSR ind: 0%; Akt phos inh: inactive; gsp agonist: -27%; gsp antag: 10%

Results for Cc1ccc(OC(=O)C2c3ccccc3Oc3ccccc32)cc1C ?
KCNH2 3.1 block: -20; hERG WT inh: -131*; Glioma ERSR ind: -4%; Akt phos inh: inactive; gsp agonist: 3%; gsp antag: 0%

How did CC(=O)Nc1ccc(Nc2nc(-c3sc(C)nc3C)cs2)cc1 do in these assays?
KCNH2 3.1 block: -1; hERG WT inh: -3; Glioma ERSR ind: -1%; Akt phos inh: inactive; gsp agonist: 2%[15.4 µM]; gsp antag: -15%

How did CSc1ccc(-c2ccc(C(=O)NCC3CCCO3)c(N3CCC(O)CC3)n2)cc1 (stereo not given) do in these assays?
Glioma ERSR ind: 2%

What do the screens show for `CCc1cc2c(=O)n(Cc3ccco3)c(SCC(=O)N3CCCc4ccccc43)nc2s1`?
KCNH2 3.1 block: -77*; hERG WT inh: -8; Glioma ERSR ind: -1%; Akt phos inh: inactive; gsp agonist: -20%; gsp antag: -7%

What do the screens show for `Cc1ccccc1C(=O)Nc1cccc(NC(=O)c2cccnc2)c1`?
KCNH2 3.1 block: -12; hERG WT inh: -78*; Glioma ERSR ind: -2%; Akt phos inh: inactive; gsp agonist: 7%[15.4 µM]; gsp antag: -27%

Results for CCCCCCCNC(=O)C1(CC2CC(c3cccc(Br)c3)=NO2)CCNCC1 (stereo not given) ?
KCNH2 3.1 block: -77*; hERG WT inh: -8; Glioma ERSR ind: -12%; Akt phos inh: inactive; gsp antag: 0%

Results for COc1ccccc1CCC(=O)N1CCOc2c(cc(-c3cnc4ccccc4c3)cc2OC)C1 ?
Glioma ERSR ind: -4%

How did CS(=O)(=O)c1ccc(C(=O)Nc2ccc(N3CCCCC3)cc2)c(Cl)c1 do in these assays?
KCNH2 3.1 block: -4; hERG WT inh: -4; Glioma ERSR ind: -3%; Akt phos inh: inactive; gsp agonist: 4%[15.4 µM]; gsp antag: 15%

Results for OC(c1ccc2c(c1)CN(Cc1ccc3nsnc3c1)CCO2)C1CCCCC1 (stereo not given) ?
Glioma ERSR ind: 2%

How did O=c1cc(-c2cccc(F)c2)[nH]c2ccc(Cl)cc12 do in these assays?
Glioma ERSR ind: -3%

Results for CCn1c(-c2ccccc2Cl)nn(CC(=O)Nc2ccc(OC)cc2)c1=S ?
KCNH2 3.1 block: -2; hERG WT inh: 7; Glioma ERSR ind: -2%; Akt phos inh: -106%*; gsp agonist: 0%; gsp antag: -2%

What do the screens show for `CN1C(=O)/C(=C/c2cccc(Cl)c2)Sc2ccc(C(=O)N3CCCC3)cc21`?
KCNH2 3.1 block: -28; hERG WT inh: -2; Glioma ERSR ind: -3%; Akt phos inh: inactive; gsp agonist: 0%; gsp antag: 8.9µM*

Results for Cc1cccc(CN2C(=O)NC(c3ccccc3)(c3ccccc3)C2=O)c1 ?
KCNH2 3.1 block: -89*; hERG WT inh: 4; Glioma ERSR ind: 0%; Akt phos inh: inactive; gsp agonist: 3%; gsp antag: -5%

What do the screens show for `CCOc1cc2c(cc1/C=C(/C#N)c1ccc(C(=O)O)cc1)OCO2`?
KCNH2 3.1 block: -5; hERG WT inh: inactive; Glioma ERSR ind: -2%; Akt phos inh: inactive; gsp agonist: -1%; gsp antag: 35µM*

What do the screens show for `O=C(COC(=O)c1cncc(Br)c1)Nc1nnc(-c2ccccc2)o1`?
KCNH2 3.1 block: 17; hERG WT inh: -72*; Glioma ERSR ind: -4%; Akt phos inh: inactive; gsp agonist: 41%; gsp antag: -7%

How did C=CCn1c(NCc2ccc3c(c2)OCO3)nc2ccccc21 do in these assays?
KCNH2 3.1 block: -8; hERG WT inh: -2; Glioma ERSR ind: -1%; Akt phos inh: inactive; gsp agonist: 10%; gsp antag: 4%[15.4 µM]

What do the screens show for `Cc1noc(C)c1C(=O)OCC(=O)NCCc1ccc(S(N)(=O)=O)cc1`?
KCNH2 3.1 block: -84*; hERG WT inh: -10; Glioma ERSR ind: -4%; Akt phos inh: inactive; gsp agonist: 7%[15.4 µM]; gsp antag: 9%

What do the screens show for `CCCOc1ccc(CCc2n[nH]c(=S)n2-c2ccccc2)cc1`?
KCNH2 3.1 block: -74*; hERG WT inh: -3; Glioma ERSR ind: -1%; Akt phos inh: inactive; gsp agonist: 0%[15.4 µM]; gsp antag: -12%

What do the screens show for `Cc1cccc(-n2c(=S)[nH]c3c(oc4ccccc43)c2=O)c1`?
KCNH2 3.1 block: 3; hERG WT inh: 3; Glioma ERSR ind: -2%; Akt phos inh: inactive; gsp agonist: 14µM*; gsp antag: 2%

Results for O=C(NCCCn1ccnc1)/C(=C\c1cccs1)NC(=O)c1ccccc1 ?
KCNH2 3.1 block: -45; hERG WT inh: 6; Glioma ERSR ind: -4%; Akt phos inh: inactive; gsp agonist: 24%; gsp antag: 8%

How did Cc1ccccc1OCC(=O)Nc1ccc([N+](=O)[O-])cc1 do in these assays?
KCNH2 3.1 block: -3; hERG WT inh: -169*; Glioma ERSR ind: -3%; Akt phos inh: inactive; gsp agonist: -50%[15.4 µM]; gsp antag: -2%

Results for Cc1nc(-c2ccc(F)cc2)c(CC(=O)N(C)CC(=O)Nc2ccccc2Cl)s1 ?
KCNH2 3.1 block: 16; hERG WT inh: 3; Glioma ERSR ind: 0%; Akt phos inh: inactive; gsp agonist: 14%; gsp antag: -4%

What do the screens show for `CCOc1cc(/C=C(\C#N)C(=O)NCC2CCCO2)ccc1O` (stereo not given)?
KCNH2 3.1 block: -4; hERG WT inh: 2; Glioma ERSR ind: 0%; Akt phos inh: inactive; gsp agonist: -3%; gsp antag: 3%

How did Cc1cc2c(c(-c3nc4ccccc4s3)c1)OC(CNC(=O)c1occc1C)C2 (stereo not given) do in these assays?
Glioma ERSR ind: -2%

Results for N#Cc1ccc(OCc2nnc(SCC(=O)N3CCCc4ccccc43)n2-c2ccccc2)cc1 ?
KCNH2 3.1 block: -14; hERG WT inh: -13; Glioma ERSR ind: -1%; Akt phos inh: inactive; gsp agonist: -3%; gsp antag: -13%

Results for Cc1cc(-c2ccnc(-n3ncc(C(=O)N(C)Cc4nccs4)c3C)n2)c(C)s1 ?
Glioma ERSR ind: 7%

Results for c1ccc2sc(-c3ccc4c(c3)OCO4)nc2c1 ?
KCNH2 3.1 block: -3; hERG WT inh: -3; Glioma ERSR ind: -12%; Akt phos inh: -112%*; gsp agonist: 17%; gsp antag: -3%
